Data taken from ChEMBL document CHEMBL1157539, “Thousands of chemical starting points for antimalarial lead identification” (Nature, 2010).

Legend:
Type in all cases: functional
Plasmodium falciparum [1] = assay: GSK_TCMDC: Inhibition of Plasmodium falciparum 3D7 in whole red blood cells, using parasite LDH activity as an index of growth. Test compounds present at 2uM
Plasmodium falciparum [2] = assay: GSK_TCMDC: Inhibition of Plasmodium falciparum Dd2 in whole red blood cells, using parasite LDH activity as an index of growth. Test compounds present at 2uM
HepG2 = assay: GSK_TCMDC: Percent inhibition of human HepG2 cell line. Test compounds present at 10uM.

| SMILES | Inhibition (Plasmodium falciparum [1]) | Inhibition (Plasmodium falciparum [2]) | Inhibition (HepG2) |
| --- | --- | --- | --- |
| Br.Oc1ccc(CNCCCCCCNCCc2ccc(Cl)cc2)cc1O | 94% | 7% | 2% |
| CC(C)Oc1cc2c(cc1NS(=O)(=O)c1ccc(-c3ccc(Cl)s3)cc1F)CCN(C)CC2.Cl | 99% | 1% | 23% |
| NCc1ccc(CNCc2cccc(-c3ccc(-c4nc5ccccc5[nH]4)cc3)c2)cc1.O=C(O)C(F)(F)F | 100% | 58% | 10% |
| CN(C)CCNc1ncnc2c1[nH]c1ccc(Br)cc12 | 100% | 7% | 2% |
| O=c1cc(NCCCNCc2ccc3c(c2)OC(F)(F)O3)[nH]c2ccccc12 | 100% | 94% | 0% |
| CCNc1cc(CC)nc(Nc2ccc(C)cc2)n1 | 100% | 24% | 22% |
| CCCCCOc1ccc(/N=C2\C=C(O)C(=O)c3ccccc32)cc1 | 99% | 96% | 10% |
| Cc1cccc(C)c1C1CCN(C2CCC(NC(=O)/C=C/c3ccccc3)CC2)CC1 (centres undefined) | 100% | 45% | 42% |
| CN1CCN(Cc2cc3cc(NC(=O)/C=C/c4ccc(Cl)cc4)ccc3s2)CC1.Cl | 100% | 20% | 51% |
| COc1ccc2nccc([C@@H](O)CN3CCC(NC(=O)C(c4cc5ccccc5s4)N4CCN(c5ccccc5OC)CC4)CC3)c2c1 (some centres undefined) | 100% | 88% | 21% |
| O=C1Nc2ccccc2/C1=N/NC(=S)N1CCOCC1 | 95% | 75% | 51% |
| Cc1cc(NCC(C)C)c2[nH]nc(-c3ccccc3)c2n1 | 99% | 30% | 9% |
| CC(=O)Nc1ncc(C(=O)Nc2ccc(-c3cccc(-c4nc5cc(F)ccc5[nH]4)c3)cc2)s1 | 100% | 85% | 47% |
| Cc1cccc2nc(-c3cccc(-c4cccc(NC(=O)c5c[nH]cn5)c4)c3)[nH]c12 | 100% | 91% | 2% |
| COc1ccc(C)cc1NC(=O)CSc1nc2cccnc2n1C1CCCCC1 | 89% | 78% | 14% |
| CCCNCc1ccc(-c2ccc(CN(C(=O)c3nn(-c4ccccc4)nc3C)C3CCOCC3)cc2)nc1.O=C(O)C(F)(F)F | 98% | 0% | 14% |
| CC1(C)N=C(N)N=C(NOCCCCCCONC2=NC(N)=NC(C)(C)N2)N1 | 95% | 98% | 34% |
| COc1ccc(CC(=O)NC(CCCN2CCC3(CC2)OCc2ccccc23)c2ccc(Cl)c(Cl)c2)cc1 (centres undefined) | 83% | 53% | 40% |
| CCCCOc1ccc(C(=O)C(CCC(CNC(C)(C)C)C(=O)c2ccc(OCCCC)cc2)CNC(C)(C)C)cc1.Cl (centres undefined) | 94% | 92% | 100% |
| O=C(Nc1cccc(CN2CCCN(Cc3ncc[nH]3)CC2)c1)c1ccc2ccccc2c1.O=C(O)C(F)(F)F | 100% | 2% | 13% |
| CCCCC(CC)CN1C(=O)C(c2ccccc2)(c2ccccc2)N=C1N.O=CO (centres undefined) | 94% | 98% | 32% |

| SMILES | Inhibition (Plasmodium falciparum [1]) | Inhibition (Plasmodium falciparum [2]) | Inhibition (HepG2) |
| --- | --- | --- | --- |
| Cc1cc(NC(=O)c2ccco2)ccc1OC1CCN(Cc2ccc(F)cc2)C1.O=C(O)C(F)(F)F (centres undefined) | 96% | 92% | 5% |
| Cc1cc2nc(-c3ccc(C(=O)NCc4cccc(F)c4)cc3)[nH]c2cc1C | 91% | 6% | 0% |
| Oc1ccc(Cl)c2c1C(c1ccccc1)=NCC2 | 95% | 43% | 0% |
| CN1CCN(CCCCNc2c3ccccc3nc3ccccc23)CC1 | 100% | 0% | 37% |
| COc1cc2c(cc1OCCN1CCC(N3CCCCC3)CC1)N(C(=O)/C=C/c1ccccc1OC(F)(F)F)CC2.Cl | 100% | 93% | 64% |
| CCn1c(-c2nonc2N)nc2c(-c3cccc(Cl)c3)ncc(OCCCNCCc3c[nH]cn3)c21.O=C(O)C(F)(F)F | 100% | 98% | 16% |
| Cc1nc(N/C=C/c2ccc(O)cc2)cc(N2CCCC2)n1 | 93% | 54% | 0% |
| Cc1ccc(CCC(C)NCC(O)c2cccc(C(F)(F)F)c2)cc1 (centres undefined) | 99% | 98% | 0% |
| Cl.Cn1ccc(-c2cccc(Nc3ccnc4cc(-c5nccs5)ccc34)c2)n1 | 100% | 94% | 39% |
| Cc1cccc2nc(-c3cccc(-c4ccc(NC(=O)C(C)(C)c5ccccn5)cc4)c3)[nH]c12 | 97% | 4% | 0% |
| O=C(NCCN1CCCC1)c1cc(-c2ccc(Cl)c(O)c2)c(-c2ccncc2)o1 | 92% | 0% | 0% |
| Fc1ccc(Nc2ccnc3cc(-c4cccc(CN5CCCCC5)c4)ccc23)c(Cl)c1 | 91% | 58% | 3% |
| O=C(Nc1ccc(Oc2ccccc2)cc1)N(Cc1ccc(-c2cccc(CN3CCNCC3)c2)cc1)C1CCN(Cc2ccccc2)CC1.O=C(O)C(F)(F)F | 93% | 53% | 10% |
| Cc1ccc(NC(=O)c2ccc(N3CCN(c4ccncc4)CC3)cn2)cc1F.O=C(O)C(F)(F)F | 98% | 77% | 2% |
| CN(C)C(CNC(=O)c1cc(-c2ccncc2)c(-c2ccc(NC(=O)Nc3cccc(F)c3)cc2)o1)c1ccccc1.O=C(O)C(F)(F)F (centres undefined) | 100% | 99% | 11% |
| CCN(CC)CCN(Cc1ccc(-c2ccc(C(F)(F)F)cc2)cc1)C(=O)Cn1cc(Cc2cnn(C)c2)c(=O)nc1/C=C/c1cccc(F)c1F.O=C(O)C(O)C(O)C(=O)O | 95% | 98% | 11% |
| c1ccc(-c2nnc(-c3ccccn3)nc2NC2CCCCC2)cc1 | 97% | 80% | 74% |
| CCCS(=O)(=O)N1CCC(CO)(Cc2ccccc2C(F)(F)F)CC1 | 97% | 57% | 0% |
| Fc1ccc(CNc2ncc(-c3ccsc3)c(-c3nccs3)n2)cc1 | 94% | 77% | 7% |
| O=C(NCCCCN1CCC(c2ccc3c(c2OCCN2CCCC2=O)CCCC3)CC1)c1ccc(-c2ccc(C(F)(F)F)cc2)cc1 | 88% | 1% | 56% |
| Cl.c1ccc(-c2cc(NCCCCCCCCNc3cc(-c4ccccc4)nc4ccccc34)c3ccccc3n2)cc1 | 100% | 72% | 36% |

| SMILES | Inhibition (Plasmodium falciparum [1]) | Inhibition (Plasmodium falciparum [2]) | Inhibition (HepG2) |
| --- | --- | --- | --- |
| CC(C)CCN1CCC(Oc2ccc(NC(=O)c3cccs3)cc2Cl)C1.O=C(O)C(F)(F)F (centres undefined) | 94% | 93% | 17% |
| Fc1ccc2[nH]c(-c3ccc(-c4ccc(CN5CCN(CCN6CCOCC6)CC5)cc4)s3)nc2c1.O=C(O)C(F)(F)F | 99% | 98% | 39% |
| O=C1NC(C(=O)Nc2ccccc2)C(c2ccccc2)S1 (centres undefined) | 95% | 99% | 0% |
| Clc1ccc(CNc2ccnc(NCCc3coc4ccccc34)n2)c(Cl)c1 | 86% | 39% | 26% |
| COc1cc2nc(N3CCN(c4cc(C)ccc4C)CC3)nc(N)c2cc1OC.Cl | 98% | 12% | 66% |
| Br.CCOC(=O)c1c(CNc2ccncc2)n(C)c2cc(Br)c(OC(C)=O)cc12 | 96% | 93% | 0% |
| CCOc1ccc(C(=O)Nc2cc(Br)c3c(c2)CNCC3)cc1C(F)(F)F.Cl | 98% | 22% | 15% |
| OCCn1c(CNCCCNc2nc3ccccc3[nH]2)cc2c(Cl)cc(Cl)cc21 | 95% | 0% | 29% |
| COc1ccc2nccc([C@@H](O)CN3CCC(NCCOc4ccc(F)cc4Cl)CC3)c2c1.O=C(O)C(=O)O | 99% | 85% | 1% |
| Cc1cc2c(cc1C(F)(F)F)N(C(=O)Nc1cc(OCCN(C)C)cc(C(F)(F)F)c1)CC2.Cl | 100% | 19% | 16% |
| CC(CCCCC(=O)Nc1ccc(C(F)(F)F)cc1)NCC(O)c1cccc(Cl)c1 (centres undefined) | 99% | 92% | 51% |
| CCCc1cc(NC2CCN(C)CC2)nc(Nc2ccc(F)cc2)n1 | 95% | 16% | 20% |
| O=C(NCC1CCC(CNCCCc2ccccc2)CC1)c1cc(Cl)cc(Cl)c1 (centres undefined) | 89% | 13% | 58% |
| O=C(Nc1ccc(C(F)(F)F)cc1)c1cccc(S(=O)(=O)NC2CCN(CC3CCCCC3)CC2)c1.O=C(O)C(F)(F)F | 99% | 12% | 18% |
| CCCN1CCN(CCCNC(=O)c2cc3c(Cl)nc4ccc(C)cc4c3s2)CC1 | 97% | 27% | 18% |
| Cl.O=C(NCCCCN1CCC(c2ccc(OC(F)(F)F)cc2)CC1)c1ccc(NC(=O)c2ccc(Cl)cc2)cc1 | 99% | 98% | 24% |
| CCN1CCN(CCCNc2ccnc3cc(Cl)ccc23)CC1.Cl | 100% | 77% | 7% |
| CCNc1cc(C)nc(Nc2ccc(NC(=O)c3cccs3)cc2)n1 | 100% | 50% | 21% |
| Cn1cnc(CCNC(=O)c2cccc(-c3ccc(-c4nc5cc(F)ccc5[nH]4)cc3)c2)c1 | 88% | 5% | 26% |
| Cc1cc2nc(-c3ccc(C(=O)NCc4cccc(C(F)(F)F)c4)cc3)[nH]c2cc1C | 98% | 34% | 4% |
| CNC(=O)c1cnc(Nc2ccc(N3CCN(C)CC3)cc2)nc1Nc1cccc(OC(C)C)c1.O=C(O)C(F)(F)F | 100% | 100% | 16% |
